Hits are enriched below; roughly 19% of the tested compounds scored in any of these assays.
Lassa entry inh: blocks Lassa virus binding to or entry into cells. Lassa virus pseudotype entry inhibition, cell reporter. Potency, µM (doses to about 37.9 µM), hits mostly inhibitors. 300,000 tested, 1.2% active; calls by dose curve; tested in HEK293 cells; further: nearly all actives have a fitted effect of over 50% in size
CHX counter: counter-screen for Shiga toxin inhibitors: cycloheximide protein synthesis inhibition. 300,000 tested, 12% active. max response, %. cell reporter, cycloheximide protein synthesis inhibition counterscreen; in the data active means max response mostly above about 13%, no sharp cut-off; inactive means mostly below about 14%; further: read at 38.3 µM for the half of the compounds with a filed dose
Shiga inhibitor: blocks Shiga toxin action in Vero cells; AID 2315; inhibition, % at 38.7 µM; 290,000 tested, 9.2% active; Vero cells, Shiga toxin protein synthesis inhibition reporter; in the data active means inhibition mostly above about 28%, no sharp cut-off; inactive means mostly below about 43%
Marburg entry inh: blocks Marburg virus binding to or entry into cells; Marburg virus pseudotyped entry inhibition, cell reporter; Potency, µM (highest dose often 37.8 µM), most hits filed as inhibitors; 300,000 tested, 1.8% active; calls by dose curve; tested in HEK293 cells
Pf growth 96h: inhibits malaria parasite growth, 96 h; AID 504834; 320,000 tested, 6.9% active; P. falciparum luciferase reporter growth, 96 h; Potency, µM (series often up to 28.7 µM), most hits filed as inhibitors
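Infected RBCs, 2% Hct / 0.05% parasitemia final; luciferase-reporter P. falciparum; cpd 96 h, 37 C, 5% CO2; luciferase detection reagent; luminescence.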
Pf growth 48h: P. falciparum growth inhibition at 48 hours (one generation). P. falciparum luciferase growth in erythrocytes, 48 h. Potency, µM (top dose mostly 28.7 µM), actives largely listed as inhibitors. 310,000 tested, 5.9% active. AID 504832
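Here the parasites carry a stable luciferase gene and grow inside erythrocytes in Albumax-based RPMI medium with compound for one erythrocytic cycle. Activity is scored as loss of luminescent signal.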
Of the large screens only hits and unclear results are named; the others gave an inactive call. Unless noted, the call rests on the fitted dose curve; in most records, active means well fitted inhibition curve with a large enough effect; inconclusive means small, poorly fitted or top-dose-only effect, or another doubt; inactive means no such curve, though single readings can be large or run the other way.

O=C(COC(=O)c1sc2ccccc2c1Cl)NCC1CCCCC1	Marburg entry inh inconclusive
CCN(CC)CCNC(=O)c1c(O)c2cccc3c2n(c1=O)CCC3	Lassa entry inh inconclusive, Marburg entry inh inconclusive, Pf growth 48h 1.85µM (no result: Pf growth 96h)
Cc1ccc(OCc2cc(C(=O)N3CCN(C)C[C@@H]3c3ccccc3)no2)cc1C	Lassa entry inh inconclusive, CHX counter 74.8, Shiga inhibitor 122.6, Pf growth 96h inconclusive, Pf growth 48h inconclusive
Cc1cccc(NC(=O)c2cc(S(=O)(=O)N3CCOCC3)cn2C)c1C	Pf growth 96h 6.6µM (no result: Lassa entry inh, Marburg entry inh)
CN(C)CCN(C)Cc1ccccc1Sc1cccc2ccccc12	Lassa entry inh inconclusive, Marburg entry inh inconclusive, Pf growth 96h 13µM, Pf growth 48h inconclusive
CC(=O)Nc1sc(N/N=C/c2ccc(C)cc2)nc1-c1ccc(C)cc1	CHX counter 52, Shiga inhibitor 71, Pf growth 96h inconclusive, Pf growth 48h inconclusive (no result: Lassa entry inh, Marburg entry inh)
N=c1oc2ccc3ccccc3c2cc1-c1nnc2n1CCCCC2	Pf growth 96h 9.28µM
Cc1nc2ccccc2c2c1C(=O)N(c1cccc(C(=O)O)c1)C2=O	none
CCCc1nc2sc3c(c2c(=O)n1NC(=O)c1ccco1)CC(C)(C)OC3	none
CC1(C)NC(=O)N(CC(=O)Nc2cc(S(=O)(=O)N3CCOCC3)ccc2N2CCOCC2)C1=O	Pf growth 96h 7.4µM (no result: Lassa entry inh, Marburg entry inh)
COc1ccc(NC(=S)NCc2ccc(F)cc2)cc1	none (no result: Lassa entry inh, Marburg entry inh)
Cc1cc(Cl)c2oc(C(=O)N(CCO)Cc3ccccc3)c(C)c2c1	CHX counter 20.6, Shiga inhibitor 64.3, Pf growth 96h inconclusive, Pf growth 48h inconclusive
CCCC(=O)Nc1ccc(Br)cn1	Lassa entry inh inconclusive (no result: Pf growth 48h)
CCc1ccc(OCCn2cccn2)cc1	CHX counter 34, Shiga inhibitor 59, Marburg entry inh inconclusive
O=C(NCCc1ccccc1)C(=O)NCCC1CCCCN1S(=O)(=O)c1ccccc1 (centres undefined)	Lassa entry inh inconclusive, Pf growth 96h inconclusive (no result: CHX counter, Shiga inhibitor)
CCOC(=O)c1sc(NC(=O)CSc2nc3c(c(=O)n2-c2ccc(C)cc2)SCC3)c(C(=O)OCC)c1C	Pf growth 96h 11.7µM, Pf growth 48h inconclusive
Cc1nc2c(ccc3c2ccc2nc(C)sc23)s1	Shiga inhibitor 71, Marburg entry inh inconclusive (no result: Pf growth 48h)
COc1ccccc1CC(=O)N1CCN(S(=O)(=O)c2cccs2)CC1	Pf growth 96h 15µM
COc1cc(/C=N/Nc2ncc(C(F)(F)F)cc2Cl)cc(OC)c1OC	Pf growth 96h inconclusive, Pf growth 48h 4.65µM (no result: Lassa entry inh, Marburg entry inh)
Cc1ccc(C(=O)Nc2sc(C)c(C)c2C(=O)c2ccccc2)cc1	none
CCCc1nn2c(=O)cc(CSCC(=O)Nc3ccccc3)nc2s1	Pf growth 96h inconclusive (no result: Lassa entry inh, Marburg entry inh)
Cc1nn(Cc2ccccc2Cl)c(Cl)c1C(=O)OCC(=O)NCc1ccco1	Lassa entry inh inconclusive, CHX counter 11 (no result: Pf growth 96h)
O=C(CCN1CCN(c2ccccc2)CC1)c1ccc(Cl)cc1	none (no result: Lassa entry inh, Marburg entry inh, Pf growth 48h)
O=C(NCCc1ccc(F)cc1)C(=O)NCC1CCCN1S(=O)(=O)c1cccs1 (centres undefined)	Lassa entry inh inconclusive, Marburg entry inh inconclusive, Pf growth 96h inconclusive, Pf growth 48h 13µM (no result: CHX counter, Shiga inhibitor)
Cn1nccc1C(=O)N/N=C/c1ccccc1[N+](=O)[O-]	CHX counter 32.3, Shiga inhibitor 79.9 (no result: Lassa entry inh, Marburg entry inh)
CCOC(=O)c1c(NC(=O)CSc2nc3ccccc3c(=O)n2-c2ccccc2)sc(C(C)=O)c1C	Pf growth 96h 2.33µM, Pf growth 48h 0.208µM
CCN(CC)c1ccc(C2C(C(=O)Nc3ccccc3C)=C(C)Nc3ncnn32)cc1 (centres undefined)	none (no result: CHX counter, Shiga inhibitor, Marburg entry inh, Pf growth 96h, Pf growth 48h)
Cc1cccc(-c2noc(CCC(=O)NCc3ccco3)n2)c1	none (no result: Pf growth 48h)
CCCCOc1ccc(OCCSc2nc3ccccc3n2CC(=O)O)cc1	Pf growth 96h inconclusive (no result: Lassa entry inh, Marburg entry inh)
O=C(O)c1cccc(N/C(=N\S(=O)(=O)c2ccccc2)c2ccccc2)c1	none (no result: Lassa entry inh, Marburg entry inh)
COc1ccc(/C=N/n2cnnc2)cc1Cn1nc(C)c([N+](=O)[O-])c1C	none (no result: Lassa entry inh, Marburg entry inh)
CCOC(=O)c1c(-c2ccccc2)csc1NC(=O)CCN1C(=O)c2ccccc2C1=O	Pf growth 96h 2.6µM
CN(C)S(=O)(=O)N(CC(=O)N1CCN(c2ccccc2F)CC1)c1ccccc1	none
CC(=O)N1c2ccccc2C(C)CC12CCCCC2 (centres undefined)	none (no result: Pf growth 96h)
Cc1cccc(N2CCN(C(=O)c3cc(S(=O)(=O)N4CCCC4)cn3C)CC2)c1C	Pf growth 96h inconclusive, Pf growth 48h 9.3µM (no result: Lassa entry inh, Marburg entry inh)
C=CCc1c(NCCO)nc(C)[nH]c1=O	CHX counter 20, Marburg entry inh inconclusive, Pf growth 96h inconclusive
CCOC(=O)c1c(-c2ccc(F)cc2)csc1NC(=O)CCN1C(=O)c2ccccc2C1=O	Pf growth 96h inconclusive
Oc1ccccc1C=NN=C1c2ccccc2-c2ccccc21	Lassa entry inh inconclusive (no result: CHX counter, Shiga inhibitor, Pf growth 96h, Pf growth 48h)
O=C(N/C(=C/c1ccc(Br)cc1)C(=O)N1CCCCC1)c1ccccc1F	Pf growth 48h inconclusive
CCN1CCN(c2nc3c(c(=O)[nH]c(=O)n3C)n2Cc2ccccc2F)CC1	none (no result: Lassa entry inh, Shiga inhibitor, Marburg entry inh)
CCOC(=O)C1=NNC(C(=O)c2ccc(Cl)cc2)C1c1ccc(OC)cc1 (centres undefined)	Marburg entry inh inconclusive, Pf growth 96h 13µM, Pf growth 48h inconclusive
Cc1ccn2cc(-c3ccc(NS(=O)(=O)c4ccccc4)cc3)nc2c1	Shiga inhibitor 13, Marburg entry inh inconclusive, Pf growth 48h 13µM
Cc1ccccc1CS(=O)(=O)c1ccc(C(=O)N2CCC(C)CC2)cc1[N+](=O)[O-]	Pf growth 96h inconclusive
COc1ccc(/C=N/NC(=O)c2ccc(N)cc2)cc1Cn1cc([N+](=O)[O-])cn1	Lassa entry inh inconclusive, Marburg entry inh 7.94µM, Pf growth 96h 11.7µM
CCOC(=O)C(C)n1nc(/C=C/c2ccc(OC)cc2)ccc1=O (centres undefined)	Pf growth 96h 9.3µM, Pf growth 48h inconclusive
CC(C)N1CC2=C(OC(N)=C(C#N)C2c2cccnc2)/C(=C/c2cccnc2)C1 (centres undefined)	Pf growth 48h inconclusive
O=C(O)CCC(=O)Nc1ccccc1C(=O)NCc1ccco1	none
Cc1cc(NC(=O)CN2CCCCCCC2)no1	Lassa entry inh inconclusive (no result: Pf growth 96h)
Cc1nc(N)sc1C(=O)N/N=C/c1cccnc1	Marburg entry inh inconclusive
O=C(Nc1cnccn1)Nc1cccc(Cl)c1Cl	CHX counter 26, Pf growth 96h inconclusive
CC(C)(C)c1ccc(-c2noc(CCC(=O)NCc3ccco3)n2)cc1	Lassa entry inh inconclusive, CHX counter 34.2, Marburg entry inh inconclusive
CN1CCN(c2ccc(S(C)(=O)=O)cc2[N+](=O)[O-])CC1	Marburg entry inh inconclusive, Pf growth 96h 11.7µM
COC(=O)C(O)(c1ccc(N(C)C(=O)c2ccc(Cl)c(Cl)c2)cc1)C(F)(F)F (centres undefined)	none

Bioassay records from PubChem BioAssay.
